This is part of a sample that, as a whole, favours compounds with a hit. Of some 83,000 tested, about 20% had one in any assay.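 Step 1: grow cells in 96-well plates. Step 2: add test compound at a single concentration. Step 3: incubate 48 h. Step 4: record percent growth.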 A number with no mark means an inactive call. Activity calls are given as the source filed them. The calls were made as follows: active = growth percent below 10; inactive = the rest.

Some test systems named below: HCT-15 colon; HT29 colon; SNB-75 CNS; SNB-19 CNS; U251 CNS; PC-3 prostate; SK-MEL-5 melanoma; UACC-62 melanoma; LOX IMVI melanoma; SK-MEL-28 melanoma; SK-MEL-2 melanoma; EKVX NSCLC; SN12C renal; UO-31 renal; TK-10 renal; ACHN renal; CAKI-1 renal; A498 renal; CCRF-CEM leukemia; MOLT-4 leukemia.
What all share (assay): NCI-60 one-dose screen, 48 h (100 = growth as untreated, 0 = no growth, -100 = all killed)
What all share (details): 10 µM unless noted

In the case of `CCc1nn2c(C)cc(C)nc2c1Cc1ccc(/C=C/CN2CCN(CCOCCOCCN3CCN(C/C=C/c4ccc(Cc5c(CC)nn6c(C)cc(C)nc56)cc4)CC3)CC2)cc1`, the growth in the experiment on HCT-15 colon is -81.1% (active); with HT29 colon, -35.8% (active); with SNB-75 CNS, 99%; in the experiment with SNB-19 CNS, 17.7%; in the experiment with U251 CNS, -47% (active); in the experiment with PC-3 prostate it was 24.8%. The growth in the experiment with SK-MEL-5 melanoma is -97.5% (active); in the experiment with UACC-62 melanoma, -86.4% (active); in the experiment on LOX IMVI melanoma it was -88.4% (active); in the experiment with SK-MEL-28 melanoma, -88.9% (active); in the experiment with SK-MEL-2 melanoma, 79.4%; in the experiment on EKVX NSCLC it was 46.6%. For the same molecule, the growth with SN12C renal is 31.4%; with UO-31 renal, -95.9% (active); in the experiment on TK-10 renal, 103%; in the experiment on ACHN renal, 1.5% (active); in the experiment on CAKI-1 renal, -16.2% (active); in the experiment on A498 renal, 69.7%. In addition, the growth in the experiment on CCRF-CEM leukemia was -10.2% (active); in the experiment with MOLT-4 leukemia it was -17.6% (active).
With `COc1cc(/C=C/C(=O)c2ccc(NC(=O)CSc3nnc(-c4ccc(-c5nc6ccc(Cl)cc6[nH]5)cc4)o3)cc2)cc(OC)c1OC`, the growth was 53.7% with HCT-15 colon; 106% in the experiment on HT29 colon; 88.4% with SNB-75 CNS; 89% in the experiment with SNB-19 CNS; 88.5% with U251 CNS; 92.2% with PC-3 prostate. Further, the growth in the experiment with SK-MEL-5 melanoma is 94.1%; with UACC-62 melanoma, 74.2%; in the experiment with LOX IMVI melanoma it was 88.6%; with SK-MEL-28 melanoma it was 88.3%; in the experiment on SK-MEL-2 melanoma it was 99.2%; with EKVX NSCLC, 103%. Also, the growth is 104% in the experiment with SN12C renal; 86% with UO-31 renal; 136% in the experiment on TK-10 renal; 96.7% in the experiment on ACHN renal; 91.2% in the experiment with CAKI-1 renal; 101% with A498 renal. The growth in the experiment on CCRF-CEM leukemia is 85.9%; with MOLT-4 leukemia, 85%.
As for `c1n[nH]cc1-c1nc2ccc3[nH]ncc3c2c2c1CCCC2`, the growth with HCT-15 colon is 12.7%; in the experiment with HT29 colon, 24%; in the experiment on SNB-75 CNS, 7.62% (active); with SNB-19 CNS it was 23.1%; in the experiment on U251 CNS, 30.1%; in the experiment with PC-3 prostate, 23.1%. Further, the growth was 16.1% in the experiment with SK-MEL-5 melanoma; -0.281% (active) in the experiment with UACC-62 melanoma; 18.8% in the experiment on LOX IMVI melanoma; 18.3% with SK-MEL-28 melanoma; -20.7% (active) with SK-MEL-2 melanoma; 42.1% with EKVX NSCLC. For the same molecule, the growth is 15.1% in the experiment with SN12C renal; 11.9% in the experiment with UO-31 renal; 15.1% with TK-10 renal; 10.8% with ACHN renal; 0.509% (active) in the experiment with CAKI-1 renal; -14.2% (active) with A498 renal. Further, the results for the growth in the experiment with CCRF-CEM leukemia and with MOLT-4 leukemia were 28.1% and 24.6%, respectively.
Take `O=C1Nc2ccccc2/C1=C/c1ccc(COCC2CO2)n1-c1ccc(O)cc1` (stereo not given): the growth in the experiment with HCT-15 colon was 107%; with HT29 colon, 110%; in the experiment with SNB-75 CNS, 95.1%; in the experiment with SNB-19 CNS, 97.7%; in the experiment on U251 CNS, 99.4%; with PC-3 prostate, 101%. The growth in the experiment on SK-MEL-5 melanoma is 101%; in the experiment with UACC-62 melanoma it was 96%; with LOX IMVI melanoma, 79.6%; in the experiment on SK-MEL-28 melanoma it was 106%; with SK-MEL-2 melanoma, 101%; in the experiment with EKVX NSCLC it was 102%. The growth with SN12C renal was 105%; with UO-31 renal, 89.7%; in the experiment with TK-10 renal it was 104%; with ACHN renal, 97%; in the experiment on CAKI-1 renal, 98.3%; in the experiment on A498 renal, 115%. Moreover, the values for the growth in the experiment with CCRF-CEM leukemia and in the experiment on MOLT-4 leukemia were 89.2% and 98.8%, respectively.
Consider `Cn1cc(-c2nc(N)nnc2-c2c[nH]c3ccccc23)c2cc(Br)ccc21`, for which the growth with HCT-15 colon was 24.5%; in the experiment on HT29 colon it was 5.93% (active); with SNB-75 CNS, 7.38% (active); in the experiment with SNB-19 CNS it was 27%; in the experiment with U251 CNS, 23.1%; in the experiment on PC-3 prostate, 6.53% (active). Moreover, the growth in the experiment with SK-MEL-5 melanoma is 22.7%; in the experiment on UACC-62 melanoma it was 21%; in the experiment on LOX IMVI melanoma, 24%; in the experiment on SK-MEL-28 melanoma, 55.2%; with SK-MEL-2 melanoma, 19.5%; with EKVX NSCLC, 45.6%. For the same molecule, the growth in the experiment on SN12C renal is 27.9%; in the experiment on UO-31 renal it was 33.5%; in the experiment with TK-10 renal, 88.6%; with ACHN renal it was 38.9%; in the experiment with CAKI-1 renal, 25.2%; in the experiment on A498 renal, -12.1% (active). Moreover, the growth in the experiment on CCRF-CEM leukemia was 7.57% (active); in the experiment on MOLT-4 leukemia, 8.98% (active).
Take `O=S(=O)(NCCNc1nccc(-n2cnc3ccccc32)n1)c1ccc(Br)cc1`: the growth with HCT-15 colon is 95.7%; in the experiment with HT29 colon, 97.2%; in the experiment on SNB-75 CNS, 74.1%; in the experiment with SNB-19 CNS it was 101%; in the experiment with U251 CNS it was 98.6%; with PC-3 prostate it was 93.8%. Besides, the growth with SK-MEL-5 melanoma was 89.1%; with UACC-62 melanoma it was 82.8%; in the experiment on LOX IMVI melanoma, 99.1%; in the experiment with SK-MEL-28 melanoma it was 108%; with SK-MEL-2 melanoma, 108%; in the experiment with EKVX NSCLC, 83.4%. In addition, the growth was 91.5% with SN12C renal; 79.8% in the experiment on UO-31 renal; 103% in the experiment on TK-10 renal; 93.6% with ACHN renal; 81.5% in the experiment with CAKI-1 renal; 76.3% with A498 renal. Besides, the growth in the experiment on CCRF-CEM leukemia was 101%; in the experiment with MOLT-4 leukemia it was 95.9%.
For the molecule `Cc1cc(-c2ccc(Cl)cc2)n(Cc2nnc(SCC(=O)Nc3ccc(S(N)(=O)=O)cc3)n2-c2ccc([N+](=O)[O-])cc2)n1`, the growth in the experiment with HCT-15 colon is 68.3%; with HT29 colon it was 90.9%; in the experiment on SNB-75 CNS it was 129%; in the experiment with SNB-19 CNS, 84.6%; with U251 CNS, 88.4%; in the experiment on PC-3 prostate, 56.5%. The growth in the experiment on SK-MEL-5 melanoma is 95.9%; in the experiment with UACC-62 melanoma, 77.4%; in the experiment on LOX IMVI melanoma, 88.4%; with SK-MEL-28 melanoma, 97.4%; in the experiment on SK-MEL-2 melanoma, 87%; in the experiment on EKVX NSCLC, 75.1%. Besides, the growth with SN12C renal is 82%; with UO-31 renal it was 64%; in the experiment with TK-10 renal, 105%; with ACHN renal, 79.1%; in the experiment with CAKI-1 renal, 71.2%; with A498 renal, 84.5%. Also, the growth in the experiment on CCRF-CEM leukemia is 79.8%; in the experiment on MOLT-4 leukemia it was 54.4%.
For `Nc1cc(F)ccc1NC(=O)c1ccc(NC(=O)C/C=C/c2cccnc2)cc1`, the growth in the experiment on HCT-15 colon is 29.5%; with HT29 colon, 24.5%; in the experiment with SNB-75 CNS, 51.3%; in the experiment on SNB-19 CNS, 46.7%; in the experiment on U251 CNS, 34.1%; in the experiment on PC-3 prostate, 36.6%. The growth in the experiment with SK-MEL-5 melanoma was 49.7%; in the experiment with UACC-62 melanoma, 42.1%; in the experiment with LOX IMVI melanoma, 39.7%; in the experiment with SK-MEL-28 melanoma, 49.4%; in the experiment on SK-MEL-2 melanoma, 41.3%; in the experiment with EKVX NSCLC, 73%. The growth with SN12C renal is 29.5%; in the experiment with UO-31 renal, 52.6%; with TK-10 renal it was 52.9%; in the experiment with ACHN renal, 55.9%; in the experiment with CAKI-1 renal it was 66.4%; in the experiment on A498 renal, 43.2%. Moreover, the growth in the experiment with CCRF-CEM leukemia is 24.6%; with MOLT-4 leukemia it was 40.7%.
